# High-throughput results as filed in PubChem BioAssay.
# Hits are enriched below; roughly 4.3% of the tested compounds scored in any of these assays.
# CF NFkB block = inhibitors of PAF-induced NF-kB signaling, primary screen, cell-based, GFP fluorescence, uHTS; KKLEB NF-kB-GFP reporter, GFP fluorescence overnight; inhibition, % at 5 µM; actives 0.86% (n = 360,000);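 active = at least 50% inhibition at 5 µM, scaled per plate between neutral and stimulator controls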;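 also: PAF is a Pseudomonas aeruginosa culture filtrate used as stimulus; plate controls were PAF-stimulated DMSO wells for no effect and unstimulated DMSO wells for full effect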
# CHOP inhibitor = inhibitors of CHOP promoter induction, primary screen, cell-based, unfolded protein response, luciferase reporter. CHO-K1 CHOP-promoter luciferase, tunicamycin-induced, 15-18 h. AID 2732, 2010. inhibition, % at 10 µM. actives 3.8% (n = 220,000);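 active = compounds that reduced the stress-induced luciferase reporter signal by more than about 70% of percent inhibition, limit read from the data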;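 also: 0% = tunicamycin plus vehicle and 100% = wells without tunicamycin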
# HIF-2a inh = HIF-2a reporter inhibitors, primary screen, luminescence, 786-0 RCC cells; 786-0 RCC cells HIF-2a reporter, luciferase luminescence, overnight; inhibition, % at 18.8 µM; actives 0.72% (n = 360,000); AID 624352, 2012;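 active = inhibition of the luminescence signal of 40% or more relative to plate controls, in a single-dose primary screen at 18.75 µM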
# TRPM1 prom inh = inhibitors of MITF-dependent TRPM1 promoter reporter, primary screen, cell-based, SK-MEL-5, single point, luciferase. SK-MEL-5 TRPM1 promoter luciferase, 24 h. actives 0.83% (n = 330,000). inhibition, % at 12.5 µM;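 active = mean inhibition across replicates of 60% or more, whatever share of single replicates reaches that level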
# Peg3 prom inh = Peg3 promoter-driven luciferase inhibitors, primary screen, cell-based, HeLa, luciferase luminescence. HeLa PEG-Prom luciferase reporter, overnight. inhibition, % at 20 µM. actives 1.7% (n = 360,000). AID 588405, 2011;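 active = inhibition of at least 50% at 20 µM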
# KKLEB tox = cytotoxicity in KKLEB CF airway cells, primary screen, cytotoxicity control for CF NF-kB inhibitor project, cell-based, uHTS, fluorescence assay plates; activity change (cytotoxicity), % at 5 µM; KKLEB CF airway cells viability, ATPlite luminescence, overnight; active compounds read low; cells stimulated with P. aeruginosa culture filtrate; AID 602141, 2011; actives 0.36% (n = 360,000);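 active = corrected activity change at or below -50% at 5 µM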
# CHOP inh conf = retest of CHOP induction inhibitors, confirmation, cell-based | CHO-CHOP promoter luciferase reporter, tunicamycin-induced, luminescence | actives 45% (n = 2,100) | AID 504437, 2011 | inhibition, % at 10 µM | shares compounds with CHOP inhibitor;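 active = mean of three repeat readings of reporter signal inhibition above a set limit, cut at about 70% in these data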;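 also: 0% = tunicamycin plus vehicle and 100% = wells lacking tunicamycin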
# The depositor's hits bear a star; . = no result shown; ! = not confirmed by another sample.
SMILES,CF NFkB block,CHOP inhibitor,HIF-2a inh,TRPM1 prom inh,Peg3 prom inh,KKLEB tox,CHOP inh conf
C/C(=C\c1ccco1)C1C(C#N)=C(N)Oc2n[nH]c(-c3ccc(C)cc3)c21 (stereo not given),-2.4,105.0*,9.8,22.5,-11.7,-2.0,113.8*
COc1cc(-c2cc(C(=O)N3CCCCCC3)c3ccccc3n2)cc(OC)c1OC,-10.3,.,-10.0,9.6,1.1,4.4,.
CCc1ccccc1NC(=O)CNC(=O)CSC(=S)N1CCCC1,-15.7,.,10.0,1.8,-11.5,14.3,.
O=C(CN1C(=O)COc2ccccc21)N1CCN(C2CCCCC2)CC1,3.6,.,16.6,-33.7,-2.4,4.5,.
C=CCc1cccc(/C=N/NC(=O)CCC(=O)Nc2ccc(F)cc2)c1O,18.0,102.5*,27.6,17.2,49.0,-22.6,29.1
CNc1nc(Sc2cccc(C(F)(F)F)c2)cc(C(F)(F)F)n1,12.5,101.1*,15.2,11.1,1.6,-3.4,98.5*
CN(C)c1ccc2c(c1[N+](=O)[O-])Cc1ccccc1-2,-8.8,.,-239.4,-39.5,-235.6,-8.0,.
Cc1ccccc1Cn1ccc(NC(=O)CCSc2nc(-c3ccco3)cc(C(F)(F)F)n2)n1,9.2,54.1,22.1,5.2,3.0,-6.6,.
O=C(CNc1cccc2ccccc12)N/N=C/C(Br)=C/c1ccccc1,-2.6,105.5*,-36.2,9.6,27.8,-5.1,9.9
CCCC(=O)N1CCN(c2ccc([N+](=O)[O-])cc2Cl)CC1,8.5,10.6,8.1,0.0,-2.1,-11.7,.
Cc1ccc(-n2nnnc2CCl)cc1,-22.7,108.3*,6.7,11.6,35.0,7.6,-50.0
Cc1ccc(C2(C(F)(F)F)NC(=O)N3C(=C2C#N)Nc2ccccc23)cc1 (stereo not given),3.5,107.1*,36.8,-3.7,47.3,-6.3,37.1
COc1ccccc1NC(=O)c1ccc(N2CC3CC(C2)c2cccc(=O)n2C3)c(NC(=O)c2ccncc2)c1 (stereo not given),3.7,.,10.3,0.2,-12.4,0.6,.
N#C/C(=C\c1ccc(OC(=O)c2ccc(Cl)s2)cc1)c1nc2ccccc2[nH]1,-35.8,107.3*,-47.7,-66.4,-144.8,7.9,33.6
CCN=C1NN=C(c2cc(C)n(Cc3ccco3)c2C)CS1,-9.7,96.8*,67.5*,80.0*,39.1,3.6,98.5*
O=S(=O)(Nc1ccc(Cc2ccncc2)cc1)c1ccc(Cl)c(Cl)c1,11.1,102.6*,30.1,9.0,31.9,-16.4,53.9
Cc1ccc(NC(=O)c2ncn(CCCNCC(C)c3ccccc3)n2)cc1C (stereo not given),9.2,.,-22.1,-0.3,2.6,-18.4,.
O=C(NCc1ccccn1)C1CCN(S(=O)(=O)c2cc(Cl)ccc2Cl)CC1,26.5,0.0,8.1,7.0,0.3,3.0,.
CCNC(=O)C1OC(n2cnc3c(NCc4ccccc4)ncnc32)C(O)C1O (stereo not given),.,-7.1,.,.,.,.,.
C/C(=N\NC(=O)c1nn(C)c(C)c1Br)c1ccc(NC(=O)c2ccoc2C)cc1,-3.2,100.2*,-83.1,-30.2,-135.7,7.7,114.7*
CCOc1ccc(-c2cc(CCCC(=O)NCCc3ccc(OC)c(OC)c3OC)no2)cc1,0.2,65.4,22.2,16.1,-24.1,9.7,.
CCCCOCCCNC(=O)C[C@@H]1C[C@@]2(C(=O)OC)CCCCC=C2N(Cc2ccccc2)C1=O,.,.,0.1,.,.,.,.
O=C(Oc1cc2oc(=O)c3c(c2cc1Cl)CCCC3)c1ccco1,2.5,56.9,-5.9,8.1,0.5,9.5,.
Cc1ccc(NC(=O)CCCNC(=O)c2ccc(Cl)cc2)c(O)c1,-38.1,.,-162.6,-6.7,-145.9,7.6,.
O=c1[nH]c(=O)n(Cc2ccco2)c2c1C(C(F)(F)F)(C(F)(F)F)N=C(c1ccc(F)cc1)N2,20.8,100.5*,7.8,-1.3,25.0,-12.4,86.8*
SMILES,CF NFkB block,CHOP inhibitor,HIF-2a inh,TRPM1 prom inh,Peg3 prom inh,KKLEB tox,CHOP inh conf
CCCCN1C(=O)C(CC(=O)NCC2CCCCC2)CC(C(=O)N2CCOCC2)=C1C (stereo not given),-1.5,.,-16.9,.,-31.9,11.1,.
COc1ccc(OCc2nnc(NC(=O)Nc3ccc(F)cc3)s2)cc1,0.6,101.3*,8.3,1.8,6.0,-15.8,-0.1
COCCCNC(=O)c1cccn2c(=O)c3cc4ccccc4cc3nc12,-90.5,97.6*,-147.8,-9.0,-0.5,23.3,58.3
Cn1c(N)c(C(=O)COc2ccc(Cl)cc2Cl)c(=O)n(C)c1=O,15.3,23.7,15.0,11.2,-0.2,7.9,.
CCOc1cc(C(=O)N2CCC(CC3CC(c4ccc(Cl)cc4)=NO3)(C(=O)NCC3CCCCC3)CC2)cc(OCC)c1OCC (stereo not given),7.7,.,-0.9,17.9,1.6,-23.5,.
Cc1ccc(S(=O)(=O)N[C@@H](Cc2ccccc2)C(=O)CCl)cc1,72.1*,107.6*!,-29.6,32.4,101.2*,-13.1,-261.1
COc1ccc(CC(=O)Nc2nc(-c3ccc(F)c(F)c3)cs2)cc1,-26.1,.,-35.9,-2.1,-9.1,8.6,.
CCCCc1nc(Cl)c(C#N)c2c1CSC(C)(C)C2,15.7,47.7,21.6,-8.1,4.5,-17.1,.
Cn1nc(-c2ccccc2)cc1NC(=O)Nc1ccc(C(C)(C)C)cc1,-15.7,105.4*,1.6,-5.6,1.4,4.0,81.1*
COc1ccc(C(=O)O/N=C2\C(=O)N(C)c3ccccc32)cc1,-4.8,.,16.6,8.1,-0.3,0.4,.
CC1(C(=O)NCc2cccc(Cl)c2)Cc2c(-c3ccc4c(c3)OCO4)ccnc2O1 (stereo not given),6.1,.,11.5,.,23.1,-3.1,.
CC(C)c1ccc(NC(=O)c2ccc(-c3ccnn3C)c3ccoc23)cc1,-3.5,.,-135.3,.,-125.9,1.5,.
COc1cc([N+](=O)[O-])cc(/C=N/NC(=O)c2ccc(NC(=O)c3ccc(C)cc3)cc2)c1O,82.0*,105.1*,28.2,71.6*,46.9,-75.3*,48.7
Cn1c(=O)c2c(nc(Sc3ncnn3CC(=O)NC(C)(C)C)n2C)n(C)c1=O,-15.1,100.5*,12.3,2.5,-0.9,-2.7,15.2
Cc1cccc(N/N=C(\C=N\N)C(=O)c2ccc(Br)cc2)c1,.,103.4*,.,.,.,.,35.1
Cc1cc(C)n(CC(=O)NC2CCCCC2C)c(=O)c1C#N (stereo not given),-28.1,.,13.7,-1.4,9.8,9.8,.
CCOC(=O)C(=CNc1cc(C)nn1-c1ccc(Cl)cc1)C(=O)OCC,2.7,103.9*,16.2,39.0,24.4,-0.6,14.0
O=C(NC1CCCCC1)C(c1ccc(F)cc1)N(Cc1ccccc1)C(=O)CN1C(=O)c2ccccc2S1(=O)=O (stereo not given),7.9,109.3*,5.6,5.9,67.6*,-22.7,79.5*
